Drawing on a collection of fitness landscapes (doi:10.1126/science.1257360), this text covers enrichment ratio for 157 variants.

B1: PhoQ; a variant is named by its letters at X, in order, P23837 (parent)
chain: MKKLLRLFFPLSLRVRFLLATAAVVLVLSLAYGMVALIGYSVSFDKTTFRLLRGESNLFYTLAKWENNKLHVELPENIDKQSPTMTLIYDENGQLLWAQRDVPWLMKMIQPDWLKSNGFHEIEADVNDTSLLLSGDHSIQQQLQEVREDDDDAEMTHSVAVNVYPATSRMPKLTIVVVDTIPVELKSSYMVWSWFIYVLSANLLLVIPLLWVAAWWSLRPIEALAKEVRELEEHNRELLNPATTRELTSLVRNLNRLLKSERERYDKYRTTLTDLTHSLKTPLXXLQXXLRSLRSEKMSVSDAEPVMLEQISRISQQIGYYLHRASMRGGTLLSRELHPVAPLLDNLTSALNKVYQRKGVNISLDISPEISFVGEQNDFVEVMGNVLDNACKYCLEFVEISARQTDEHLYIVVEDDGPGIPLSKREVIFDRGQRVDTLRPGQGVGLAVAREITEQYEGKIVAGESMLGGARMEVIFGRQHSAPKDE

The full ranking holds about 140,000 sequences; the median of “enrichment ratio after two sorts for PhoP signalling” is about 0, and the highest 2% start at about 11. The entries come from a sample that favours the highest values as a whole.

In the test the parent is B1. In words: enrichment ratio after two sorts for PhoP signalling (ratio (wild type AVST 3.29)); higher = more functional. The following applies: with PhoP (E. coli).
As for NASN, the enrichment ratio was at most 0.25. For FVSN the value was at most 0.25; for QASN, 11.4; for GMMP, at most 0.25. Regarding DWWS, the enrichment ratio is at most 0.25. Then RCNY, with at most 0.25; and NNFP, with at most 0.25; and QNYN, with at most 0.25. For NSYV the value was at most 0.25; for AVPN, at most 0.25. For FCMQ the value was 1.02; for FFDG, at most 0.25. Take PVDG: the enrichment ratio is at most 0.25. For the variant QTDG, the enrichment ratio was 13.5. For the variant YTDG, the enrichment ratio was at most 0.25. Take TVDG: the enrichment ratio is at most 0.25.

For the variant QVDG, the enrichment ratio was found to be 30.4.

Regarding QGDG, the enrichment ratio is 11.8. For KSDG the value was at most 0.25; for QSDG, 11.8.

As to FCDG, the enrichment ratio was at most 0.25. For TSDG the value was 0.59. As to FTDG, the enrichment ratio was at most 0.25. Consider LTLA, for which the enrichment ratio is at most 0.25.

As for HNKA, the enrichment ratio was at most 0.25. On to AFKV, for which the enrichment ratio is at most 0.25.

As for RRQL, the enrichment ratio is at most 0.25. With RSSV, the enrichment ratio is at most 0.25.

As for VLVH, the enrichment ratio was at most 0.25. In the case of TVDW, the enrichment ratio is at most 0.25. Take TEFS: the enrichment ratio was 10.9. For QEFN, the enrichment ratio stood at 3.01.

Regarding QEFH, the enrichment ratio is at most 0.25. In the case of TEFQ, the enrichment ratio is 8.52. With MEFH, the enrichment ratio was found to be 4.99.

Consider TEFN, for which the enrichment ratio was found to be 18.2. For TEFI the value was 9.19; for TEFH, 12.1; for MEFN, 7.67.

For the variant TEFA, the enrichment ratio was found to be 11.3.

Regarding TEFP, the enrichment ratio is at most 0.25.

Regarding TEFC, the enrichment ratio worked out at 14.4. Then GKHH, with at most 0.25; and NVPN, with at most 0.25. With VKNT, the enrichment ratio is at most 0.25. Then GVCV, with 3.13; and AWFR, with at most 0.25; and RMDG, with at most 0.25.

Consider DDGS, for which the enrichment ratio was at most 0.25.

As to LMRD, the enrichment ratio was at most 0.25. For FKNL the value was at most 0.25.

As to FPYE, the enrichment ratio is at most 0.25. In the case of HPWR, the enrichment ratio is at most 0.25. In the case of WNMS, the enrichment ratio was at most 0.25. Regarding NTFG, the enrichment ratio is at most 0.25. On to TEFG, for which the enrichment ratio stood at 19. MEFG: the enrichment ratio is 5.56. Then NEFG, with at most 0.25. For WVYE the value was at most 0.25.

Regarding PMID, the enrichment ratio was at most 0.25. With ADCG, the enrichment ratio is 1.58. On to PGCG, for which the enrichment ratio was at most 0.25. For TDCG, the enrichment ratio was 13.4. Turning to ANCG, the enrichment ratio stood at 26.6. VHCG: the enrichment ratio was at most 0.25. In the case of NHCG, the enrichment ratio is at most 0.25. In the case of AKCG, the enrichment ratio is 2.88.

As for AHCG, the enrichment ratio amounted to 15.3. Turning to TGCG, the enrichment ratio was found to be 24.4. For the variant FDCG, the enrichment ratio was at most 0.25.

As to RGCG, the enrichment ratio was at most 0.25. As for KDCG, the enrichment ratio was at most 0.25. As for AIDP, the enrichment ratio is at most 0.25.

As for IFDW, the enrichment ratio is at most 0.25. PKQC: the enrichment ratio is at most 0.25. Regarding DRKW, the enrichment ratio was at most 0.25. For LGNW the value was at most 0.25; for FFWM, at most 0.25. FMLS: the enrichment ratio is at most 0.25. Turning to ADIG, the enrichment ratio was at most 0.25. Turning to ANIG, the enrichment ratio came out at 29.2.

Turning to AHIG, the enrichment ratio is at most 0.25. For REKI, the enrichment ratio is at most 0.25. With KRHD, the enrichment ratio is at most 0.25. For the variant LMWD, the enrichment ratio is at most 0.25.

GEKA: the enrichment ratio is at most 0.25.

As to GETK, the enrichment ratio is at most 0.25.

With GELF, the enrichment ratio was 9.93.

Regarding GELG, the enrichment ratio stood at 22.4.

For the variant GELH, the enrichment ratio worked out at 11.9.

In the case of GENS, the enrichment ratio is at most 0.25. For the variant GELM, the enrichment ratio was 15.9. On to GETI, for which the enrichment ratio was found to be 11.6. As to GYLH, the enrichment ratio was at most 0.25.

For the variant GYLG, the enrichment ratio was at most 0.25. As to GETC, the enrichment ratio came out at 3.51. In the case of GETH, the enrichment ratio is at most 0.25. As to HGYA, the enrichment ratio is at most 0.25. For STTP the value was at most 0.25; for YKHK, at most 0.25; for SYEL, at most 0.25. As for TAIS, the enrichment ratio came out at 0.325. Consider NLWP, for which the enrichment ratio is at most 0.25. As to RDCA, the enrichment ratio was at most 0.25. For EMPC the value was at most 0.25; for PMHF, at most 0.25; for DDQI, at most 0.25. PLHV: the enrichment ratio is at most 0.25.

As for KPNT, the enrichment ratio is at most 0.25. Regarding RISY, the enrichment ratio was at most 0.25.

On to GEWI, for which the enrichment ratio is at most 0.25.

Take GELA: the enrichment ratio came to 18.1. Then GELS, with 8.59; and ASCY, with 0.505. Then LYCM, with at most 0.25. Take SGIV: the enrichment ratio was 7.69. Take ANIQ: the enrichment ratio was found to be 11. With HVDI, the enrichment ratio was at most 0.25. In the case of WNPW, the enrichment ratio was at most 0.25. For TECI, the enrichment ratio worked out at 2.38. For NEAI the value was at most 0.25; for NECG, at most 0.25. For TECG, the enrichment ratio was 15.7. As for TECS, the enrichment ratio was 26.8. As for TEEG, the enrichment ratio was found to be 9.76. Consider TEGQ, for which the enrichment ratio is at most 0.25.

Take NECQ: the enrichment ratio was at most 0.25. Turning to TEAI, the enrichment ratio is 20.4. Then TEYY, with 10.3; and TECA, with 0.528; and TECQ, with 12.3. As to KAWS, the enrichment ratio was at most 0.25.

For GAMP, the enrichment ratio is at most 0.25. For KTEG, the enrichment ratio was at most 0.25. For STDK, the enrichment ratio is at most 0.25. Then AAVN, with at most 0.25; and KDFG, with at most 0.25.

For the variant QECV, the enrichment ratio stood at 8.7. In the case of TECV, the enrichment ratio was found to be 22.2. As to TECW, the enrichment ratio worked out at 37.6.

Take NECW: the enrichment ratio was at most 0.25. For MECW the value was at most 0.25. Regarding TPKM, the enrichment ratio was at most 0.25. Consider LMLV, for which the enrichment ratio was at most 0.25. In the case of GRQP, the enrichment ratio is at most 0.25. For NSMI, the enrichment ratio stood at 2.19.

On to FEMI, for which the enrichment ratio worked out at 13.

As for KCMI, the enrichment ratio is at most 0.25. For the variant YTMI, the enrichment ratio worked out at 6.21. For the variant VYMI, the enrichment ratio was at most 0.25.

For the variant FEMD, the enrichment ratio is at most 0.25. For FEMW, the enrichment ratio was at most 0.25.

With FTPA, the enrichment ratio is 0.426. In the case of FCMI, the enrichment ratio turned out to be 33.7. As to FTMI, the enrichment ratio was 13.1. As for VCMI, the enrichment ratio is 17.6. Then FCMS, with at most 0.25.
